Hit rate of the full screen: of about 360,000 compounds, about 11,000 (3.1%) were called active. Cut-off read from the data, not from the text of the source: active = activity change below about -30%; inactive = the rest. What follows is part of a selection rich in actives, with near analogues and random picks from the rest.
Molecular target: D(1A) dopamine receptor (Homo sapiens) (UniProt P21728)
Assay: Antagonist of Human D 1 Dopamine Receptor: qHTS
Conditions: HEK293 TREx D1 cells, calcium flux, dopamine EC80; at 10 µM; active compounds read low
Outline: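 Allosteric or orthosteric antagonism assessed as attenuation of the calcium response to EC80 dopamine, added 180 s after compound, in induced HEK293 Trex D1 cells loaded with no-wash calcium dye.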
% is set by controls: 0 for no effect and ±100 for the full control effect.

Chain of D(1A) dopamine receptor (Homo sapiens) (P21728 whole entry, looked up): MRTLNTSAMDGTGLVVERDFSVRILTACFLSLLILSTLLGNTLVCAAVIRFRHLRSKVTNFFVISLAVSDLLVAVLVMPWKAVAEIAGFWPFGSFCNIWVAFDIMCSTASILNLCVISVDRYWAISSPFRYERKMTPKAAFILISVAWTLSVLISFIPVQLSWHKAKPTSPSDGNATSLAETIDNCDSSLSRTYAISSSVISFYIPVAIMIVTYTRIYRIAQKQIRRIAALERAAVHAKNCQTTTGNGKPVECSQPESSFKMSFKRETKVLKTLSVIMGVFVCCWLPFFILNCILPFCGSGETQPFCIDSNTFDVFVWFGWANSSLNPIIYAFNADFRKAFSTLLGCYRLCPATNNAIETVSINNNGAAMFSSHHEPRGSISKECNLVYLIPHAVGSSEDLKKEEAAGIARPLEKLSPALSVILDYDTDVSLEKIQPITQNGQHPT

Activity change, negative = inhibition, inactive:
Cn1c(SCC(=O)N2CCCCC2)nc2c(c1=O)SCC2 -2.45%
COc1ccc(S(=O)(=O)n2nc(C)c(S(=O)(=O)N3CCCCCC3)c2C)cc1 5.83%
CCOc1ccc(CN2CCN(Cc3c[nH]c4ccccc34)CC2)cc1 4.58%
Cc1cccc(C2c3[nH]c4ccccc4c3CCN2C(=O)c2cc(-c3cccn3C)n[nH]2)n1 (configuration not stated) 8.11%
Cc1cc(C(=O)NC2CCN(Cc3ccccc3)CC2)n[nH]1 -5.73%
CN(C)Cc1ccccc1C1(O)c2ccccc2CSc2ccccc21 (configuration not stated) -0.848%
CSc1ncc(C(=O)NCc2ccccc2Cl)c(C(F)(F)F)n1 2.06%
Cc1cccc(-c2nnc(SCC(=O)N3CCCc4ccccc43)o2)c1 -12.2%
COc1ccc2c(Sc3ccc(C)cc3)c(C(=O)NC(C)c3ccccc3)[nH]c2c1 (configuration not stated) -2.66%
Cc1cc(C)c(NC(=O)CCc2c(C)nc3c(c(C)nn3C(C)(C)C)c2C)c(C)c1 1.02%
CS(=O)(=O)c1ccc(-c2nnc(NC(=O)c3ccc4c(c3)OCCO4)o2)cc1 -10.1%
CC(C)CC(=O)NCC(c1ccc2c(c1)OCO2)N1CCN(c2ccc(F)cc2)CC1 (configuration not stated) 19.3%
O=C(CSc1ccccc1)Nc1ccc(C(=O)Nc2cccc(O)c2)cc1 -29.1%
Cn1cccc1C(=O)NNC(=O)COc1ccc(Br)cc1 16.4%
COc1ccc(C(CCNCc2ccccc2F)c2ccc(F)cc2)cc1 (configuration not stated) -7.29%
COc1ccc(NC(=O)CCc2nnc3n(CC(C)C)c(=O)c4ccccc4n23)cc1OC 12%
Cc1cc(NS(=O)(=O)c2ccc3oc(=O)c4ncn(C)c4c3c2)ccc1Br -1.47%
COc1cccc(CNC(=O)Cn2c(=O)c3cccn3c3ccc(F)cc32)c1OC 4%
Cc1ccc2nsnc2c1NC(=O)c1ccccc1[N+](=O)[O-] 7.5%
O=C(Nc1ccc2c(c1)OCCO2)c1ccoc1 15.7%
CCOC(=O)Cn1c(=O)n(C2CCCCC2)c2nc(-c3cccc(OC)c3)nc(C(N)=O)c21 8.07%
COc1ccc(-c2cn3c(n2)sc2cc(C(=O)Nc4ccc(F)cc4)ccc23)cc1 -1.55%
CO/N=C/c1ccc(N2CCN(C(=O)c3cccc(Cl)c3)CC2)c([N+](=O)[O-])c1 -27.5%
O=C(CSc1ncc(S(=O)(=O)c2ccc(Br)cc2)c(=O)[nH]1)Nc1ccc2c(c1)OCCO2 8%
CCCCn1c(=N)c(S(=O)(=O)c2ccccc2)cc2c(=O)n3cccc(C)c3nc21 1.3%
CCCS(=O)(=O)c1ncc(Cl)c(C(=O)Nc2scc(-c3ccccc3)c2C(=O)OCC)n1 -10.7%
Cc1cccc(N2CCN(C(=O)c3ccc(Nc4nc5ccccc5n5nnnc45)cc3)CC2)c1C -6.91%
COc1ccc(-n2c(SCC(=O)NCc3cccs3)nnc2-c2ccoc2C)cc1 -0.757%
CCOc1ccccc1CNC(=O)C1CCCN(S(=O)(=O)c2ccc3c(ccn3C)c2)C1 (configuration not stated) -27.8%
Cc1ccc(NC(=O)c2ccc(CN3CC(=O)N4CCCCC4C3=O)cc2)c(Cl)c1 (configuration not stated) 1.45%
Cc1cc(/C=C(/C#N)C(=O)Nc2ccc(Cl)cc2)c(C)n1-c1cccnc1 -14.3%
CCC(C(=O)OCC(=O)Nc1ccccc1-c1ccccc1)c1ccccc1 (configuration not stated) 5.02%
CC[C@@]12C(=O)N(c3ccccc3)C(=O)N1[C@H](c1ccc(Br)cc1)[C@@H]1C(=O)N(C(C)(C)C)C(=O)[C@@H]12 -1.44%
Cc1cc(C=O)c(C)n1-c1ccc(NC2CCCCC2)c([N+](=O)[O-])c1 -2.05%
Cn1c(CC(=O)Nc2ccccc2)nnc1SCC(=O)c1ccccc1 -16.4%
CCN(c1cccc(C)c1)S(=O)(=O)c1ccc(-c2coc(C)n2)cc1 -16.9%
O=C(Cn1c(-c2ccc(Cl)cc2)noc1=O)N1CCN(c2ccccc2F)CC1 -13.7%
O=C(C1CCCO1)N1CCC(c2nc3ccccc3[nH]2)CC1 (configuration not stated) -12.2%
Cc1ccc(C(=O)NC2CC(C)(C)NC(C)(C)C2)c(C)c1 -9.44%
O=C(/C=C/c1cccc([N+](=O)[O-])c1)NCCSCc1ccco1 -26.7%
Cc1nc(-c2ccc(F)cc2)c(CC(=O)Nc2cccc(S(=O)(=O)N3CCOCC3)c2)s1 4.46%
CCOC(=O)CSc1nnc(CNC(=O)c2cccs2)n1-c1ccccc1 -4.34%
COc1ccc(CCNC(=O)c2ccc(-n3c(C)cc4c3CCCC4)cc2)cc1OC -15.3%
Cc1ccc(/C=C(\C#N)C(=O)Nc2cc(C)ccc2C)cc1 2.52%
COc1ccc(-n2nc(C(=O)NCCc3ccc(Cl)cc3)c3c4ccccc4n(C)c3c2=O)cc1Cl -3.18%
Cc1cc(C)cc(NC(=O)CCS(=O)(=O)c2cc3c4c(c2)CCN4C(=O)CC3)c1 20.6%

Activity change, negative = inhibition, active:
O=C(Nc1ccc2ccccc2c1)Nc1ccc2snnc2c1 -44.8%
Cc1cc(C(=O)Nc2cccc(C(F)(F)F)c2)c2c(C)nn(-c3cccc(F)c3)c2n1 -34.4%
O=C(NCCCN1CCN(c2ccc(F)cc2)CC1)Nc1ccc([N+](=O)[O-])cc1 -54.6%
CCN(CC)CCn1c(N)c(S(=O)(=O)c2ccccc2)c2nc3ccccc3nc21 -52.8%
CCC(C(=O)Nc1ccc(C(C)C)cc1)c1ccccc1 (configuration not stated) -50.8%
CNc1ccc(-c2nc(-c3ccco3)no2)cc1[N+](=O)[O-] -31.8%
CCOc1cc(C)c(Cl)cc1S(=O)(=O)n1nnc2ccccc21 -41.9%
CC1CCN(c2c(NCc3ccc(C(=O)NCc4ccccc4)cc3)c(=O)c2=O)CC1 -34.3%
COc1cc(NC(=O)c2cc([N+](=O)[O-])ccc2Br)ccc1NC(=O)c1ccco1 -45.2%
NC(=O)c1ccc(Nc2ccc3c(c2)CCC3)c([N+](=O)[O-])c1 -48.2%
Cn1nccc1C(=O)N1CCCC(C(=O)c2ccc(Oc3ccccc3)cc2)C1 (configuration not stated) -33%

Source: PubChem BioAssay AID504652 (National Center for Advancing Translational Sciences (NCATS), 2011)
